{"source": "PubChem BioAssay", "data": [{"experiment": "COS7 lysate on small-molecule microarray, probe aHis, 635 nm (AID 1123);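 also: z-score combines 667nm fluorescence intensity with signal-to-noise per printed compound spot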", "settings": "COS7 cell lysate, fluorescence, higher = more signal", "values": [{"smiles": "CCCN1C(=O)[C@@]2(Cc3ccccc3)N=C(c3ccc(OCCCO)cc3)O[C@H]2c2ccccc21", "composite z-score": 2.69}, {"smiles": "O=C1c2ccccc2[C@](Cc2ccccc2I)(C(=O)NCC(F)(F)F)[C@H](c2ccc(CO)cc2)N1Cc1ccccc1", "composite z-score": 2.19}, {"smiles": "COc1ccc([Si](C)(C)[C@@H]2[C@@H](CC(=O)N(CCO)Cc3ccccc3)O[C@]3(C(=O)N(C)c4c(Br)cc(C)cc43)[C@H]2C)cc1", "composite z-score": 0.741}, {"smiles": "CCOC(=O)C[C@H]1[C@H](OC(=O)Cc2ccc3c(c2)OCO3)[C@@H](NC(=O)c2ccccc2)c2cc(OCCCO)ccc2N1C(=O)c1ccc2ccccc2n1", "composite z-score": 0.526}, {"smiles": "COC(=O)[C@]1(Cc2ccccc2CN=[N+]=[N-])N=C(c2ccc(OCCCO)cc2)O[C@@H]1c1ccccc1", "composite z-score": 0.243}, {"smiles": "CN(C)CCCC[C@@H]1NC(=O)[C@H]2C[C@@H](C(=O)NCCCCCCNC(=O)CS)[C@@H](c3ccc(O)cc3)N2C1=O", "composite z-score": 2.66}, {"smiles": "O=C(O)[C@]1(CCS(=O)(=O)c2ccccc2)N=C(c2ccc(OCCCO)cc2)O[C@@H]1c1ccccc1", "composite z-score": 2.59}, {"smiles": "C=CCC(OC(C)=O)[C@@H]1[C@@H](N(Cc2cccc3ccccc23)C(=O)c2ccc(C)cc2)c2cc(OCCCO)ccc2N1C(=O)c1ccc2ccccc2c1", "note": "(stereo partly drawn)", "composite z-score": 0.583}]}]}
